Data from PubChem BioAssay.
Values joined by “and” are separate entries in the source; they are usually repeats but may differ in a detail not shown here. Identical values can stand only once. More than one record can exist for a structure, and the calls need not agree. Active and inactive are the calls of the source.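 The calls were made as follows, unless noted: active = inhibition at or above 50% relative to wild type and mutant plate controls; inactive = inhibition below 50%.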

Legend:
[1] = inhibitors of TNFa-induced NFkB p65 translocation, primary screen, imaging, HUVEC, MLSMR starter and 10KST1 sets (AID 438;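 active = inhibition above 20% together with a positive visual image hit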;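 also: compound added about 3h40 before a 20 min TNFalpha stimulation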;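 as to inhibition: signal is the nuclear over cytoplasmic p65 intensity ratio per well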); details: HUVEC TNFa-induced p65 nuclear translocation; cell count: measured here: nuclei count (cytotoxicity indicator), at 2.08 µM; inhibition: at 2 µM, stronger effect = higher value, 0% TNFa-plus-vehicle, 100% no-TNFa wells
[2] = reduction of polyQ htt aggregates in cells – imaging, exon1htt(103Q)mCFP cells, high-content imaging, primary screen (AID 483;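 active = visual image review flags a hit and inhibition of aggregation exceeds 20%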;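 also: compound exposure lasted 3 days before fixation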;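 as to nuclei count: percent of the per-plate median nuclei count of sample wells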); details: exon1htt(103Q)mCFP cell line, aggregate imaging, at 2 µM; inhibition of aggregation: stronger effect = higher value; nuclei count: measured here: cell count, toxicity
[3] = endothelial E-selectin expression blockers – imaging, HUVEC, immunofluorescence, MLSMR starter and 10KST1 sets, primary screen (AID 487;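 active = visually confirmed hit in the image check and inhibition above 20%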;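 as to inhibition: signal is fraction of cell area covered by stained E-selectin grains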;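 as to nuclei count: 100% = median nuclei count of all wells on the same plate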); details: HUVEC TNFalpha-induced E-selectin immunofluorescence imaging, at 2 µM; inhibition: stronger effect = higher value; nuclei count: measured here: cell number, toxicity
[4] = Primary imaging screen for DUSP6 inhibitors that restore phospho-Erk in transfected HeLa cells, chemical complementation (AID 609;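 active = compounds giving at least 50% inhibition in the cell-based MKP-3 phosphatase rescue imaging test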;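 as to inhibition: phospho-Erk level distribution per well compared with pooled transfected vehicle control wells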); details: HeLa MKP-3 transfected, phospho-Erk imaging KS statistic, at 10 µM, cells stimulated with TPA for 15 min
[5] = target: Dual specificity protein phosphatase 6 (Homo sapiens) (UniProt Q16828); test: as above; details: HeLa MKP-3 transfected, phospho-Erk imaging KS statistic; at 10 µM; stronger effect = higher value; cells stimulated with TPA for 15 min
[6] = target: Voltage-gated potassium channel subunit beta-2 (Rattus norvegicus) (UniProt P62483); test: inhibitors of rat Kvbeta2 reductase activity – biochemical, NADPH fluorescence, primary screen (AID 622;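 active = fluorescence slope higher than the sample average by over 3 SD, cut at about -0.22 in these data, passing the limit was not always enough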;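 also: slope of raw intensity against log time taken from 70 to 1610 s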); details: recombinant KvBeta, 4-cyanobenzaldehyde reduction, at 10 µM, stronger effect = higher value
[7] = target: Voltage-gated potassium channel subunit beta-2 (Rattus norvegicus) (UniProt P62483); test: enhancers of rat Kvbeta2 NADPH turnover – biochemical, NADPH fluorescence, primary screen (AID 623;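 active = NADPH fluorescence slope more negative than the mean of all samples by about 3 SD, 99.7% confidence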;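 also: fluorescence intensity change per second fitted from 20 to 320 s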); details: Recombinant KvBeta, NADPH fluorescence decrease slope, 10 min; at 10 µM; stronger effect = lower value
[8] = target: Alpha-2C adrenergic receptor (Homo sapiens) (UniProt P18825); test: compounds altering alpha2C-coupled GIRK flux – cell-based, HEK293 alpha2C/GIRK1/2, thallium flux, primary screen (AID 624;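 active = fluorescence slope after compound addition differing from the mean of all screened samples at 99.7% confidence, in either direction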;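 also: slope of fluorescence ratio to pre-addition baseline per second over 15 to 24 s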); details: thallium flux BTC fluorescence, at 10 µM, actives lie on both sides
[9] = inhibitors of larval lipid processing in zebrafish, primary screen, whole organism, PED6 fluorescence, gall bladder and intestine (AID 686;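 active = a full or partial loss of lipid-probe fluorescence in the fish gall bladder, intestine or both, judged by eye; inactive = no fluorescence loss, or compound toxic to the fish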;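 also: larvae 5 to 7 days old with five fish per well; signal comes from phospholipase A2 cleavage of quenched PED6 carried via bile; overnight exposure to compound and PED6 before scoring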); details: Zebrafish larvae PED6 lipid processing, fluorescence scoring; screened at 20 µM (by protocol)
[10] = loss of swimming-algae plug formation – whole organism, Chlamydomonas reinhardtii, WT vs cilia-less mutant, absorbance, 96-well, primary screen (AID 463189); details: Chlamydomonas reinhardtii gravitaxis, OD600 absorbance, 2 days; at 10 µM; stronger effect = higher value;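 also: 0% = wild type cc124 cells in DMSO and 100% = ciliumless bld1 mutant cells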
[11] = blockers of RIG-like receptor reporter activation – cell-based, Sendai virus stimulus, luciferase, 10K MLSCN set, TLR/RLR signaling modifier project, primary screen (AID 602276;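 active = inhibition at or above 50% at 10 µM; inactive = inhibition below 50%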;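 also: firefly luciferase from ISG56 promoter only with Renilla not read in this screen; 0% = Sendai virus plus DMSO and 100% = medium plus DMSO without virus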); details: HEK293 RL24 IRF3 luciferase reporter, at 10 µM, stronger effect = higher value
[12] = TLR3 IRF3 reporter activation blockers – cell-based, poly I:C stimulus, luciferase, 10K MLSCN set, primary screen (AID 602277;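 active = inhibition of the reporter signal at or above 50%; inactive = inhibition below 50%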); details: HEK293-TLR3 RL24 IRF3 luciferase reporter, at 10 µM, stronger effect = higher value
[13] = target: Muscarinic acetylcholine receptor M4 (Homo sapiens) (UniProt P08173); test: M4-linked GIRK flux change, two-sided – cell-based, HEK293 M4/GIRK, thallium flux, BTC-AM, M4 allosteric agonist project, primary screen (AID 625;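 active = fluorescence slope after compound addition differing from the mean of all tested samples at 99.7% confidence, mostly higher but some lower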;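 also: thallium influx through GIRK channels coupled to M4 in HEK293 cells with BTC-AM dye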); details: at 10 µM, actives lie on both sides
[14] = measured here: cell density z-score
[15] = measured here: nuclear c-Myc green intensity z-score
[16] = measured here: nuclear pErk red intensity z-score, stronger effect = higher value

Chain of Voltage-gated potassium channel subunit beta-2 (Rattus norvegicus) (P62483 whole entry, looked up): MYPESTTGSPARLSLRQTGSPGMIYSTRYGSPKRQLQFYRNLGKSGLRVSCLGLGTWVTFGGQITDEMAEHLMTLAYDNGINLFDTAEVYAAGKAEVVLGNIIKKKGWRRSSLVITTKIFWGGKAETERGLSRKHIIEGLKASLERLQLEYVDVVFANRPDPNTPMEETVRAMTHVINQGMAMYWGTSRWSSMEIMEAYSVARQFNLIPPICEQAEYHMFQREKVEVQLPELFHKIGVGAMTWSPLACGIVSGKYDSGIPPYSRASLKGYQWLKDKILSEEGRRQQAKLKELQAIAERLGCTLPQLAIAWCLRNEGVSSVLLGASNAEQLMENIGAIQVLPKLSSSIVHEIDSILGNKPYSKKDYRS
Chain of Alpha-2C adrenergic receptor (Homo sapiens) (P18825 whole entry, looked up): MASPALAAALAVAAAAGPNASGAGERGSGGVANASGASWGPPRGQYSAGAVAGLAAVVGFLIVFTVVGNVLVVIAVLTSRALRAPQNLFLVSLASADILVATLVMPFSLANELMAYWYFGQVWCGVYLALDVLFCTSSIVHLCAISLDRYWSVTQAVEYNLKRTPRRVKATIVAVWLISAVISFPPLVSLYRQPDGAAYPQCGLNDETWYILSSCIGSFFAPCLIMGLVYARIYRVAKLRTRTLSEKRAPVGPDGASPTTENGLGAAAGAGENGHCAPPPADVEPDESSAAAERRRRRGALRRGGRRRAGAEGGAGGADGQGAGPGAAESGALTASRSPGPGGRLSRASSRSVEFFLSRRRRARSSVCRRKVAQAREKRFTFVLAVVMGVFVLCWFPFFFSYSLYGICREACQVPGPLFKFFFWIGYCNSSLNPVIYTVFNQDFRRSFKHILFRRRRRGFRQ
Chain of Dual specificity protein phosphatase 6 (Homo sapiens) (Q16828 whole entry, looked up): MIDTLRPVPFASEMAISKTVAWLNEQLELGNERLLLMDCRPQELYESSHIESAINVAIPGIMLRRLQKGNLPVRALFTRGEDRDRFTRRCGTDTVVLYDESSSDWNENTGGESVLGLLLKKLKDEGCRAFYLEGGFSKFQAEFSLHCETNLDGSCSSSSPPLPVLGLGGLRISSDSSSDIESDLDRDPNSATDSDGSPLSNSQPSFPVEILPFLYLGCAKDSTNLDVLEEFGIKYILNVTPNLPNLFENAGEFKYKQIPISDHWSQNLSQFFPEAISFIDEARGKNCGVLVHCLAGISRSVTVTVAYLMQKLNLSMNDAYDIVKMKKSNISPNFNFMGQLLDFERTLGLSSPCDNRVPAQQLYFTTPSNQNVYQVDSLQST
Chain of Muscarinic acetylcholine receptor M4 (Homo sapiens) (P08173 whole entry, looked up): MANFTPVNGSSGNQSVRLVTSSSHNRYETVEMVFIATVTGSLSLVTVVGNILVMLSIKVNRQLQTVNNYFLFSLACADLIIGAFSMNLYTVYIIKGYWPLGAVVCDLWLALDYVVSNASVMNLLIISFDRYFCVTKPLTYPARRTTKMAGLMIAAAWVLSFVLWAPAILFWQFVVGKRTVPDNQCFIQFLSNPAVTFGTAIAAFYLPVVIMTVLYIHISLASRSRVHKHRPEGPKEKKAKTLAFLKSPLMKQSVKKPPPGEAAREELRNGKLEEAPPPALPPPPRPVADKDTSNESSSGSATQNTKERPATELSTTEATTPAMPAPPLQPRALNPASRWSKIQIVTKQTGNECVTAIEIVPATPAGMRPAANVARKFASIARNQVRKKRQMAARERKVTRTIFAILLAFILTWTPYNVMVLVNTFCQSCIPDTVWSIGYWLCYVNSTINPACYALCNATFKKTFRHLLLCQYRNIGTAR

Row | SMILES | cell count [1] | inhibition [1] | inhibition of aggregation [2] | nuclei count [2] | inhibition [3] | nuclei count [3] | z-score [4, 14] | z-score [4, 15] | z-score [4, 16] | inhibition [5] | fluorescence slope [6] | NADPH fluorescence slope [7] | slope [8] | outcome [9] | inhibition [10] | inhibition [11] | inhibition [12] | fluorescence slope [13]
1 | O=C(CSc1nnc(-c2ccccc2)c(-c2ccccc2)n1)N1CCOCC1 | 611 | -6.9% (inactive) | 15.5% (inactive) | 96.7% | -44.9% (inactive) | 134% | -0.179 | -0.654 | 1.26 | -3.5% (inactive) | -0.397 (inactive) | -1.1e-05 (inactive) | 0.00498 (inactive) | inactive | 9.56% (inactive) | 14.8% (inactive) | 18% (inactive) | 
2 | CCN1CCN(c2nc3c(C)cccn3c(=O)c2/C=C(\C#N)S(=O)(=O)c2ccccc2)CC1 | 501 | -1.7% (inactive) | -13.4% (inactive) | 108% | -71.1% (inactive) | 118% | 0.894 | -1.58 | 2.23 | 3.5% (inactive) | -0.517 (inactive) | -1.8e-05 (inactive) | 0.00181 (inactive) | inactive | 18.9% (inactive) | 9.29% (inactive) | 23.8% (inactive) | 
3 | COC(=O)c1cc(Br)c(=O)n(CCc2ccc(F)cc2)c1 | 595 | -7.1% (inactive) | -4.6% (inactive) | 93.4% | 6.1% (inactive) | 151% | -0.681 | 0.872 | 1.23 | 1.9e-07% (inactive) | -0.324 (inactive) | -5.7e-05 (inactive) | 0.00485 (inactive) | active; no signal in intestine only | -7.76% (inactive) | 4.86% (inactive) | 5.55% (inactive) | 
4 | Cc1ccc(/C=N/n2nnnc2N)o1 | 674 | -1.3% (inactive) | 3.9% (inactive) | 132% | -8.1% (inactive) | 133% | 0.152 | -0.504 | 0.0866 | 1.04% (inactive) | -0.487 (inactive) | -2.1e-05 (inactive) |  | inactive | 5.51% (inactive) | -2.49% (inactive) | 3.55% (inactive) | 0.00641 (inactive)
5 | CC1=C(C)C(=O)C(CCCCC#CCCCC#CCO)=C(C)C1=O | 531 | 4.4% (inactive) | 9.6% (inactive) | 95.5% | -112% (inactive) | 108% | 0.752 | -0.729 | -1.42 | 19.2% (inactive) | -0.452 (inactive) | -2.1e-05 (inactive) | 0.00343 (inactive) | inactive | -6.32% (inactive) and 57.1% (active) | 14.4% (inactive) | 32.8% (inactive) | 
6 | CC(=O)[C@H]1CC[C@H]2[C@@H]3CCC4=CC(=O)CC[C@]4(C)[C@H]3[C@H](O)C[C@]12C | 603 | -11.5% (inactive) | 8.3% (inactive) | 112% | -156% (inactive) | 135% | 1.17 | 0.758 | -0.978 | 7.39% (inactive) | -0.485 (inactive) | 4.5e-06 (inactive) | 0.00386 (inactive) | inactive | -5.96% (inactive) | -13.1% (inactive) | -16.3% (inactive) | 
7 | COc1ccc(-n2c(SCC(N)=O)nc3sc4c(c3c2=O)CCN(C)C4)cc1 | 537 | -5.6% (inactive) | 32% (inactive) | 58% | -51.4% (inactive) | 134% | -0.15 | 1.95 | -0.53 | -2.69% (inactive) | -0.305 (inactive) | -1.8e-06 (inactive) | 0.00454 (inactive) | inactive | -8.09% (inactive) | -4.01% (inactive) | 0.612% (inactive) | 
8 | CC[C@]1(O)CC2CN(CCc3c([nH]c4ccccc34)[C@@](C(=O)OC)(c3cc4c(cc3OC)N(C=O)[C@H]3[C@@](O)(C(=O)OC)[C@H](OC(C)=O)[C@]5(CC)C=CCN6CC[C@]43[C@@H]65)C2)C1 (stereo not given in full) | 496 | 31.7% (active) | -69.9% (inactive) | 1.5% | -122% (inactive) | 76.8% | 0.276 | -0.499 | 1.19 | 27.9% (inactive) | -0.439 (inactive) | -3.8e-07 (inactive) | 0.00563 (inactive) | inactive | -2.94% (inactive) | 32.7% (inactive) | 85.7% (active) | 
9 | Cc1nc2c(c(=O)n1CC1CCCO1)c1nc3ccccc3nc1n2CC(C)C (stereo not given) | 460 | -4.3% (inactive) | 12.6% (inactive) | 107% | -42.3% (inactive) | 96.8% | 1.43 | 1.1 | -2.3 | 9.42% (inactive) | -0.449 (inactive) | -6.4e-05 (inactive) | 0.00602 (inactive) | inactive | 0.529% (inactive) | 20.9% (inactive) | 22.8% (inactive) | 
10 | NC(N)=NS(=O)(=O)c1ccc(N)cc1 | 630 | 0.4% (inactive) | 9.4% (inactive) | 99.7% | -107% (inactive) | 136% | 0.695 | -0.407 | -0.348 | 14.6% (inactive) | -0.497 (inactive) | -7.4e-05 (inactive) | 0.00546 (inactive) | inactive | -2.06% (inactive) | 18.4% (inactive) | 34.4% (inactive) | 
